PubChem BioAssay (EPA / NIEHS)
Active and inactive are the calls of the source. The calls were made as follows: active = hit-call score of the fitted dose curve at least 0.9, where 1 is the maximum; inactive = score below 0.9.

What was measured:
[1] = read-out: Tissue Factor, F3 (gene 2152); assay: BSK_CASM3C_TissueFactor: BioMAP Diversity Plus: CASM3C Assay for Tissue Factor Biomarker Activity (AID 2283052); details: primary human coronary artery smooth muscle cells; actives raise or lower the signal;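 also: cell surface tissue factor protein level read by ELISA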
[2] = read-out: Interferon-gamma inducible Protein 10 (IP10), CXCL10 (gene 3627); assay: BSK_hDFCGF_IP10: BioMAP Diversity Plus: hDFCGF Assay for Interferon-gamma inducible Protein 10 (IP10) Biomarker Activity (AID 2283053); details: primary human foreskin fibroblasts; actives raise or lower the signal
How it was run: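 Primary foreskin fibroblasts, human; 24 h compound exposure; IP-10 by ELISA; bidirectional fit vs DMSO.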

[3] = read-out: Urokinase-type plasminogen activator receptor (uPAR), PLAUR (gene 5329); assay: BSK_CASM3C_uPAR: BioMAP Diversity Plus: CASM3C Assay for Urokinase-type plasminogen activator receptor (uPAR) Biomarker Activity (AID 2283054); details: primary human coronary artery smooth muscle cells; actives raise or lower the signal;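 also: cell-surface uPAR protein level quantified by ELISA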
[4] = read-out: Vascular cell adhesion molecule 1 (VCAM1), VCAM1 (gene 7412); assay: BSK_CASM3C_VCAM1: BioMAP Diversity Plus: CASM3C Assay for Vascular cell adhesion molecule 1 (VCAM1) Biomarker Activity (AID 2283055); details: primary human coronary artery smooth muscle cells; actives raise or lower the signal;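 also: VCAM-1 protein level quantified by ELISA on the cells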
[5] = read-out: Collagen III, COL3A1 (gene 1281); assay: BSK_hDFCGF_CollagenIII: BioMAP Diversity Plus: hDFCGF Assay for Collagen III Biomarker Activity (AID 2283056); details: primary human foreskin fibroblasts; actives raise or lower the signal
How it was run: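 Response relative to DMSO, fitted in both directions, reflects ELISA-measured collagen III in human primary skin fibroblasts 24 h after compound addition.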

[6] = read-out: Epidermal growth factor receptor (EGFR), EGFR (gene 1956); assay: BSK_hDFCGF_EGFR: BioMAP Diversity Plus: hDFCGF Assay for Epidermal growth factor receptor (EGFR) Biomarker Activity (AID 2283057); details: primary human foreskin fibroblasts; actives raise or lower the signal
How it was run: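 hDFCGF system, primary human foreskin fibroblasts; compound 24 h; EGFR measured by ELISA; DMSO = negative control/baseline; bidirectional fitting.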

[7] = read-out: Interleukin-8 (IL8), CXCL8 (gene 3576); assay: BSK_hDFCGF_IL8: BioMAP Diversity Plus: hDFCGF Assay for Interleukin-8 (IL8) Biomarker Activity (AID 2283058); details: primary human foreskin fibroblasts; actives raise or lower the signal
How it was run: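 Fibroblast monolayers (human foreskin, hDFCGF) received test chemical for 24 h before ELISA detection of IL-8; either increases or decreases relative to DMSO count as activity.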

[8] = BSK_hDFCGF_Proliferation: Cell Proliferation Assessment in the BioMAP Diversity Plus: hDFCGF Assay (AID 2283059); details: primary human foreskin fibroblasts;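 also: curves fitted for both rise and fall of signal versus DMSO baseline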
How it was run: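 This proliferation readout used SRB total-protein staining of human foreskin fibroblasts […], normalized to DMSO with bidirectional curve fitting.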

[9] = read-out: Macrophage colony-stimulating factor (MCSF), CSF1 (gene 1435); assay: BSK_hDFCGF_MCSF: BioMAP Diversity Plus: hDFCGF Assay for Macrophage colony-stimulating factor (MCSF) Biomarker Activity (AID 2283060); details: primary human foreskin fibroblasts; actives raise or lower the signal
How it was run: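 fibroblasts (human foreskin, primary), 24 h post-dose; M-CSF by ELISA; bidirectional fit, DMSO = baseline.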

[10] = BSK_hDFCGF_SRB: Viability Assessment in the BioMAP Diversity Plus: hDFCGF Assay (AID 2283061); details: primary human foreskin fibroblasts;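 also: cells exposed to compound for 24 h before the read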
How it was run: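 SRB-based viability read on primary human skin fibroblasts at 24 h: TCA fixation, 0.1% dye, 560 nm. Gain or loss of signal is fitted against the DMSO negative control.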

[11] = read-out: TIMP metallopeptidase inhibitor 1 (TIMP1), TIMP1 (gene 7076); assay: BSK_hDFCGF_TIMP1: BioMAP Diversity Plus: hDFCGF Assay for TIMP metallopeptidase inhibitor 1 (TIMP1) Biomarker Activity (AID 2283062); details: primary human foreskin fibroblasts; actives raise or lower the signal
How it was run: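 Bidirectional curve fitting against DMSO baseline yielded this endpoint, based on ELISA detection of TIMP-1 in primary human foreskin fibroblasts exposed to compound for 24 h.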

[12] = read-out: Monokine induced gamma interferon (MIG), CXCL9 (gene 4283); assay: BSK_hDFCGF_MIG: BioMAP Diversity Plus: hDFCGF Assay for Monokine induced gamma interferon (MIG) Biomarker Activity (AID 2283063); details: primary human foreskin fibroblasts; actives raise or lower the signal
How it was run: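 Endpoint derived by bidirectional fitting relative to DMSO; MIG quantified via ELISA in primary human foreskin fibroblasts harvested 24 h after dosing.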

[13] = read-out: Matrix Metallopeptidase 1 (MMP1), MMP1 (gene 4312); assay: BSK_hDFCGF_MMP1: BioMAP Diversity Plus: hDFCGF Assay for Matrix Metallopeptidase 1 (MMP1) Biomarker Activity (AID 2283064); details: primary human foreskin fibroblasts; actives raise or lower the signal
How it was run: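 Primary human foreskin fibroblasts in the hDFCGF system were dosed with test chemical, and MMP1 was measured by ELISA 24 h later. Values come from bidirectional curve fitting against the DMSO baseline.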

[14] = read-out: Vascular cell adhesion molecule 1 (VCAM1), VCAM1 (gene 7412); assay: BSK_hDFCGF_VCAM1: BioMAP Diversity Plus: hDFCGF Assay for Vascular cell adhesion molecule 1 (VCAM1) Biomarker Activity (AID 2283065); details: primary human foreskin fibroblasts; actives raise or lower the signal;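 as to AC50: VCAM-1 protein level quantified by ELISA after 24 h chemical exposure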
How it was run: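 Measured after 24 h chemical treatment of primary human skin fibroblasts, VCAM-1 was detected by ELISA and concentration-response analysed in both directions versus DMSO vehicle.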

[15] = read-out: Plasminogen activator inhibitor-1 (PAI1), SERPINE1 (gene 5054); assay: BSK_hDFCGF_PAI1: BioMAP Diversity Plus: hDFCGF Assay for Plasminogen activator inhibitor-1 (PAI1) Biomarker Activity (AID 2283066); details: primary human foreskin fibroblasts; actives raise or lower the signal
How it was run: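 Primary dermal fibroblasts (human foreskin), hDFCGF system; compound 24 h; PAI-1 by ELISA; bidirectional fit vs DMSO control.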

[16] = read-out: Intercellular Adhesion Molecule 1 (ICAM1), ICAM1 (gene 3383); assay: BSK_KF3CT_ICAM1: BioMAP Diversity Plus: KF3CT Assay for Intercellular Adhesion Molecule 1 (ICAM1) Biomarker Activity (AID 2283067); details: primary human keratinocytes with fibroblasts; actives raise or lower the signal
How it was run: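 Bidirectional curve fitting against a DMSO baseline was applied to ICAM-1 ELISA signal from primary human skin co-cultures harvested 24 h after treatment, with SRB staining of parallel wells for overt cytotoxicity.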

[17] = read-out: Interferon-gamma inducible Protein 10 (IP10), CXCL10 (gene 3627); assay: BSK_KF3CT_IP10: BioMAP Diversity Plus: KF3CT Assay for Interferon-gamma inducible Protein 10 (IP10) Biomarker Activity (AID 2283068); details: primary human keratinocytes with fibroblasts; actives raise or lower the signal
How it was run: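 Signal is secreted/surface IP-10 by ELISA in a human primary skin co-culture of keratinocytes and foreskin fibroblasts, taken 24 h post-dosing; DMSO served as negative control.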

[18] = BSK_KF3CT_SRB: Viability Assessment in the BioMAP Diversity Plus: KF3CT Assay (AID 2283069); details: primary human keratinocytes with fibroblasts;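 also: total protein by sulforhodamine B staining as a cytotoxicity measure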
How it was run: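 Human primary keratinocyte plus foreskin fibroblast co-culture exposed to chemicals for 24 h. Total protein measured by 0.1% sulforhodamine B staining after 10% TCA fixation, read at 560 nm; bidirectional fitting versus DMSO baseline.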

[19] = read-out: Interleukin-1 alpha (IL1a), IL1A (gene 3552); assay: BSK_KF3CT_IL1a: BioMAP Diversity Plus: KF3CT Assay for Interleukin-1 alpha (IL1a) Biomarker Activity (AID 2283070); details: primary human keratinocytes with fibroblasts; actives raise or lower the signal
How it was run: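 Human keratinocyte plus foreskin fibroblast primary co-culture, sampled 24 h after chemical dosing. IL-1a measured by ELISA; responses fitted bidirectionally against DMSO baseline (negative control), so gain or loss of signal both count.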

[20] = read-out: TIMP metallopeptidase inhibitor 2 (TIMP2), TIMP2 (gene 7077); assay: BSK_KF3CT_TIMP2: BioMAP Diversity Plus: KF3CT Assay for TIMP metallopeptidase inhibitor 2 (TIMP2) Biomarker Activity (AID 2283071); details: primary human keratinocytes with fibroblasts; actives raise or lower the signal
How it was run: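 Cells: human keratinocytes co-cultured with foreskin fibroblasts. Treat with chemical, 24 h. Measure TIMP-2 by ELISA; fit curves bidirectionally vs DMSO baseline.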

Measured: AC50

CC(C)(C)c1cc(C(C)(C)C)c(O)c(C(C)(C)C)c1
active: [2] 32.8 µM | [5] 29.3 µM | [7] 31.5 µM | [8] 10.8 µM | [9] 31.5 µM | [10] 32 µM | [11] 31.8 µM | [12] 33.5 µM | [13] 33.1 µM | [14] 31.5 µM | [15] 32.2 µM | [17] 32.8 µM
inactive: [1] | [3] | [4] | [6] | [16] | [18] | [19] | [20]

OC1CCC(C2CCCCC2)CC1 (stereo not given)
inactive: all assays above

NC(=O)N1C(=O)C(C(=O)c2cc(Cl)cs2)c2cc(F)c(Cl)cc21 (stereo not given)
inactive: [1] | [6]
active: [2] 5.92 µM | [3] 27.3 µM | [4] 5.41 µM | [5] 4.54 µM | [7] 16.6 µM | [8] 1.54 µM | [9] 2.1 µM | [10] 5.47 µM | [11] 5.17 µM | [12] 12.7 µM | [13] 10.3 µM | [14] 5.54 µM | [15] 1.71 µM | [16] 12.4 µM | [17] 8.07 µM | [18] 6.16 µM | [19] 12.9 µM | [20] 11.2 µM

CCCCCCCC(=O)O
inactive: all assays above

O=C(O)Cc1cc(I)c(Oc2cc(I)c(O)c(I)c2)c(I)c1
active: [2] 8.02 µM | [4] 13.4 µM | [5] 4.05 µM | [6] 7.78 µM | [7] 22.2 µM | [8] 13.4 µM | [9] 14 µM | [10] 12.2 µM | [12] 10.7 µM | [13] 8.58 µM | [14] 8.85 µM | [15] 8.1 µM | [16] 16.7 µM | [17] 4.59 µM | [18] 10.1 µM | [19] 18.7 µM | [20] 13.4 µM
inactive: [1] | [3] | [11]
